# From PubChem BioAssay AID489039 (National Center for Advancing Translational Sciences (NCATS), 2010)
# Records with an inconclusive call do not appear. Where a call stands in place of a potency, no number is given. Activity calls are given as the source filed them. Calls come from the whole dose curve; as a rule, active = well fitted inhibition curve with a large enough effect; inconclusive = small, poorly fitted or top-dose-only effect, or effect the other way; inactive = no such curve, though single readings can be large or run the other way.
# Molecular target: Nuclear receptor ROR-alpha (Homo sapiens) (UniProt P35398)
# Test: ROR alpha selectivity assay for inhibitors of ROR gamma transcriptional activity
# Details: Drosophila S2 Gal4-RORalpha UAS-luciferase, 20 h; series mostly up to 92.2 µM
# Description: NIH Molecular Libraries Probe Production Network [MLPCN] NIH Chemical Genomics Center [NCGC] MLPCN Grant: R03 DA026211-01 Assay Provider: Dan Littman, New York University Assay Overview: The retinoic acid-related orphan receptor (ROR) gamma is a transcription factor that has a central role in the differentiation of Th17 cells, a subset of T helper cells that secrete the inflammatory cytokines IL-17A, IL-17F, and IL-22. Th17 cells have been implicated in graft versus host disease, autoimmune disease and asthma. RORgamma is induced in naive T helper cells in the presence of TGF-beta combined with IL-6, IL-21, or IL-23, and thereafter directs the expression of the Th17 lineage cytokines. To identify nonselective inhibitors, a Drosophila Schneider cell line was stably transfected with two vectors: a gene expressing a fusion of the Gal4 DNA binding domain and the transactivation domain of the ROR alpha, under the control of the metallothionine promoter and a Photinus luciferase reporter regulated by the Gal4 binding site enhancer, UAS. […] Small molecule inhibitors that inhibit RORgamma and RORalpha, or components common to both, will be active in both assays and thus scored as nonselective.
# Assay Protocol Summary: For screening, 600 cells in 4 uL/well were dispensed into white solid 1536-well plates (Grenier) using a solenoid-based dispenser. Following transfer of 23 nL compound or DMSO vehicle by a pin tool, the plates were incubated 1 hr at ambient temperature, and 1 uL/well copper sulfate (700 uM final concentration) was added. The plates were centrifuged 15 s at 1000 RPM and incubated 20 hr at ambient temperature. After addition of 1.5 uL Photinus luciferase detection reagent, the plates were incubated 10 min at ambient temperature and then read by an ViewLux (Perkin Elmer) to detect luminescence.
row,SMILES,Potency
1,COc1ccc(CNC(=O)[C@H](Cc2ccccc2)NC(=O)C2CCN(C(=O)[C@@H]3CCCN3C(=O)OC(C)(C)C)CC2)cc1,inactive
2,CC1CCCN(C(=O)CC(c2ccc3c(c2)OCO3)c2cc(C(C)C)ccc2O)C1 (stereo not given),inactive
3,Cc1cccc(C(CC(=O)NCc2ccco2)c2ccccc2)c1O (stereo not given),inactive
4,COc1cc(O)c(C(CC(=O)NC2CCCc3ccccc32)c2ccc3c(c2)OCO3)c(OC)c1 (stereo not given),inactive
5,COc1cc(O)c(C(CC(=O)N2CCCC(C)C2)c2ccccc2OC)c(OC)c1 (stereo not given),inactive
6,COc1cc(C)nc(-n2nc(C)cc2OC)n1,8.12 µM (active)
7,COC(=O)c1ccc(OCC(=O)c2ccc(O)cc2O)cc1,0.0575 µM (active)
8,Cc1ccc(OCCCC(=O)Nc2nc3ccccc3[nH]2)cc1,8.12 µM (active)
9,O=C(/C=C/c1ccc(S(=O)(=O)N2CCOCC2)cc1)NC(=S)Nc1ccc(N2CCOCC2)cc1,14.4 µM (active)
10,COc1cc(O)c(C(CC(=O)N2CCCC(CN3CCCCC3)C2)c2ccc3c(c2)OCO3)c(OC)c1 (stereo not given),inactive
11,COc1cc(O)c(C(CC(=O)N2CCCC(C)C2)c2ccc(-c3ccccc3)cc2)c(OC)c1 (stereo not given),inactive
12,CCOC(=O)C1CCN(CC(=O)Nc2cc(C)nn2-c2nc3ccccc3s2)CC1,20.4 µM (active)
13,COc1cc(O)c(C(CC(=O)N2CCCC2)c2ccc3c(c2)OCO3)c(OC)c1 (stereo not given),inactive
14,COc1ccc(C(CC(=O)N2CCCC(C)C2)c2ccccc2)cc1 (stereo not given),inactive
15,Cc1cc(C)n(-c2nc(SCC(=O)O)c3c4c(sc3n2)CCCC4)n1,18.2 µM (active)
16,COc1cc(O)c(C(CC(=O)N2CCCCC2)c2ccc3c(c2)OCO3)c(OC)c1 (stereo not given),inactive
17,COc1cc(O)c(C(CC(=O)N2CCCCC2C)c2ccc3c(c2)OCO3)c(OC)c1 (stereo not given),inactive
18,COc1cc(O)c(C(CC(=O)N2CCCC(C#N)C2)c2ccc3c(c2)OCO3)c(OC)c1 (stereo not given),inactive
19,O=C(CCCN1C(=O)/C(=C/c2ccccc2Cl)SC1=S)Nc1cccnc1,1.82 µM (active)
20,O=S(=O)(c1ccc(NC(=S)N/N=C/c2ccc(Oc3ccccc3)cc2)cc1)N1CCOCC1,2.57 µM (active)
